Experimental data reported in ChEMBL document CHEMBL3988442, “University of Dundee, Small-Polar-MMV Screening Library” (2021).
For some of these results: Measured potencies and affinities stand elsewhere.

Legend:
Parameters in all cases: scale not given: direction of the effect not stated beside the values
[1] = target: Protein translocase subunit SecA (Escherichia coli (strain K12)) (UniProt P10408); experiment: Assay to Identify E. coli SecA ATPase Inhibitors; format: functional; settings: 30 µM
[2] = target: T1, Ubiquitin-activating enzyme e1, putative (Leishmania donovani (strain BPK282A1)) (UniProt E9BSI1); experiment: Leishmania donovani Ubiquitin Activating Enzyme (LdE1); format: functional; settings: 30 µM
T1 sequence (whole entry): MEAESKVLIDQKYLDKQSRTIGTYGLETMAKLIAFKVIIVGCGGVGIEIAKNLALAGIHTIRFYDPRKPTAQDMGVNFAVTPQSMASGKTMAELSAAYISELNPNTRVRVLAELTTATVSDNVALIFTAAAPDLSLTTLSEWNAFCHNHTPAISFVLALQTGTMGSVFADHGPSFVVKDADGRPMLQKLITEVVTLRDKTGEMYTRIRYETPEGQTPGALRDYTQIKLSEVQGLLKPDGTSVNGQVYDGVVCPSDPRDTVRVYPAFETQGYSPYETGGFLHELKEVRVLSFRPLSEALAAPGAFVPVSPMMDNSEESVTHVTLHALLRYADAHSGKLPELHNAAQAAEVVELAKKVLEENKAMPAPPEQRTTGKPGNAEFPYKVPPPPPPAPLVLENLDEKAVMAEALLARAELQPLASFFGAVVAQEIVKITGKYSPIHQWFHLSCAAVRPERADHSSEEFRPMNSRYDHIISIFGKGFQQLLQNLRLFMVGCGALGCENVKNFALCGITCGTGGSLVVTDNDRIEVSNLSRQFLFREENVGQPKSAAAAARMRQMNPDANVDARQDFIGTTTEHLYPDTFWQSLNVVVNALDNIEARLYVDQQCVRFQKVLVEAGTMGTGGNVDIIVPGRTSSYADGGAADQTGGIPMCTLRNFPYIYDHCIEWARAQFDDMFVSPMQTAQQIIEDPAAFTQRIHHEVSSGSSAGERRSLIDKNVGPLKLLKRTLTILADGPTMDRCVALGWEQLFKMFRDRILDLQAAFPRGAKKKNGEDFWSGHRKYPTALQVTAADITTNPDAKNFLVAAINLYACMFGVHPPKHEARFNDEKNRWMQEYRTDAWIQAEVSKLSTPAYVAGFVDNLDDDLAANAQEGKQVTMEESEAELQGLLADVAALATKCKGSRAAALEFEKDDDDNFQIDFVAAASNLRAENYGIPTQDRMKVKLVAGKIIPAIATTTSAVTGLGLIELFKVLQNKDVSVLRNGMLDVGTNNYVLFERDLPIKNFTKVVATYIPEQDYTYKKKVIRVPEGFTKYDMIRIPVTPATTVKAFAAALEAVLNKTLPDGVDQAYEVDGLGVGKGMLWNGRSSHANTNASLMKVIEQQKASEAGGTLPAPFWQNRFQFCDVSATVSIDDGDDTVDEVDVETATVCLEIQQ

[3] = target: AMP-activated protein kinase, AMPK (Homo sapiens) (UniProt P54646+O43741+P54619+Q9UGJ0+Q9Y478+Q13131+Q9UGI9); experiment: AMP-dependent Kinase enzyme assay. An in vitro enzyme assay that detects ADP turnover that is directly proportional to AMPK activity. This uses naive AMPK that is activated during the assay with MK-8722; format: functional; settings: 30 µM
[4] = target: Sialic acid-binding Ig-like lectin 9 (Homo sapiens) (UniProt Q9Y336); experiment: Hs-Siglec9 ALPHAscreen SOP 20170721; settings: 10 µM
Trypanosoma cruzi = experiment: Trypanosoma cruzi phosphomannomutase and mannose-1-phosphate guanylyltransferase assay; format: functional; settings: 10 µM
[5] = target: T2, Arginase-2, mitochondrial (Homo sapiens) (UniProt P78540); experiment: in vitro enzyme assay to detect the production of urea directly proportional to the activity of Arginase II; format: functional; settings: 33.3 µM; also: in the data most compounds retested in dose-response had high values
T2 sequence (whole entry): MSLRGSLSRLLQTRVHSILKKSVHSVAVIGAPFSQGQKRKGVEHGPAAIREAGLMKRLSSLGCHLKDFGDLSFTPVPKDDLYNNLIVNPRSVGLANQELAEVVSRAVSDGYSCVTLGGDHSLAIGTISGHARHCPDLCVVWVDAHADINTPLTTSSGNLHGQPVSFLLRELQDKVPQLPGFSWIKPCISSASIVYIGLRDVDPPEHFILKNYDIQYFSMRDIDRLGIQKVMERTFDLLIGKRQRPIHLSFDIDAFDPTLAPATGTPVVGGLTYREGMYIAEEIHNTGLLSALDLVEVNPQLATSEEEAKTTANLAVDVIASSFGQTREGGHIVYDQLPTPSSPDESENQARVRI

[6] = target: T3, Proteasome subunit beta (Trypanosoma cruzi) (UniProt O96673); experiment: Trypanosoma cruzi proteasome chymotrypsin-like activity (TcProtChymo) assay.; also: in the data most compounds retested in dose-response had high values; format: functional; settings: 9.37 µM
T3 sequence (whole entry): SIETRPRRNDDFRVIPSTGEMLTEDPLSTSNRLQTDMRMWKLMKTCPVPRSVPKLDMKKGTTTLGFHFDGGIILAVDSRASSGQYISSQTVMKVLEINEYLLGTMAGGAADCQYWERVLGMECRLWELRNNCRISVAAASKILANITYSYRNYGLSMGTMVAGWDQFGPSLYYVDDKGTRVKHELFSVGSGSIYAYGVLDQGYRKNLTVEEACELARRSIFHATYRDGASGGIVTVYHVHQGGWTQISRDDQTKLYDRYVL

Homo sapiens = species on record: Homo sapiens; experiment: To identify inhibition of the IFN signalling (Jak-Stat) pathway via expression of an eGFP reporter gene under the control of an IFN-stimulated response element (ISRE) containing MxA promoter.; format: functional; settings: 30 µM
[7] = target: T4, Tyrosyl-tRNA synthetase, putative (Trypanosoma cruzi (strain CL Brener)) (UniProt Q4DSP6); experiment: Trypanosoma cruzi tyrosyl tRNA synthetase (TcYRS) _High Tyrosine SOP; format: functional; settings: 30 µM; also: in the data most compounds retested in dose-response had high values
T4 sequence (whole entry): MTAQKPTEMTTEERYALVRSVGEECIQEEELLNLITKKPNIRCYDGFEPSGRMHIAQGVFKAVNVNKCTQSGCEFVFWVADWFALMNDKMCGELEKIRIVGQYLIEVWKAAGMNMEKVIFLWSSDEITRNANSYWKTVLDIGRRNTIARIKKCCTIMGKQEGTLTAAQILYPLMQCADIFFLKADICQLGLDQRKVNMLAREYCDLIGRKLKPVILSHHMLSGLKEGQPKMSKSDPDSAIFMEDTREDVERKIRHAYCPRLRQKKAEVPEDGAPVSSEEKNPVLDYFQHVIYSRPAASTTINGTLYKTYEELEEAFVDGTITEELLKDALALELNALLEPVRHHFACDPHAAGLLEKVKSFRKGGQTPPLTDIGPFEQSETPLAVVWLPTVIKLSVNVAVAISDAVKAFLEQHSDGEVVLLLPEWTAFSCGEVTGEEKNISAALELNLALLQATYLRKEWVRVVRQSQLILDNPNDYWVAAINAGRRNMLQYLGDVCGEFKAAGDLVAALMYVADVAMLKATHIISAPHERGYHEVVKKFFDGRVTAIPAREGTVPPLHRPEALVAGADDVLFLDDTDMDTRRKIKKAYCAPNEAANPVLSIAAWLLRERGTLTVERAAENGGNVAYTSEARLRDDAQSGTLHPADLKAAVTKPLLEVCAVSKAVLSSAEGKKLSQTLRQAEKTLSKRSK

[8] = target: T4, Tyrosyl-tRNA synthetase, putative (Trypanosoma cruzi (strain CL Brener)); experiment: Trypanosoma cruzi tyrosyl tRNA synthetase (TcYRS) SOP; format: functional; settings: 30 µM
[9] = target: Chromo domain-containing protein 1 (Saccharomyces cerevisiae (strain ATCC 204508 / S288c) (Baker's yeast)) (UniProt P32657); experiment: ScCHD-1 Enzyme Inhibition Assay; format: functional; settings: 30 µM; also: in the data most compounds retested in dose-response had high values
Sequence of Chromo domain-containing protein 1 (Saccharomyces cerevisiae (strain ATCC 204508 / S288c) (Baker's yeast)) (P32657 whole entry, the tested form may be a part): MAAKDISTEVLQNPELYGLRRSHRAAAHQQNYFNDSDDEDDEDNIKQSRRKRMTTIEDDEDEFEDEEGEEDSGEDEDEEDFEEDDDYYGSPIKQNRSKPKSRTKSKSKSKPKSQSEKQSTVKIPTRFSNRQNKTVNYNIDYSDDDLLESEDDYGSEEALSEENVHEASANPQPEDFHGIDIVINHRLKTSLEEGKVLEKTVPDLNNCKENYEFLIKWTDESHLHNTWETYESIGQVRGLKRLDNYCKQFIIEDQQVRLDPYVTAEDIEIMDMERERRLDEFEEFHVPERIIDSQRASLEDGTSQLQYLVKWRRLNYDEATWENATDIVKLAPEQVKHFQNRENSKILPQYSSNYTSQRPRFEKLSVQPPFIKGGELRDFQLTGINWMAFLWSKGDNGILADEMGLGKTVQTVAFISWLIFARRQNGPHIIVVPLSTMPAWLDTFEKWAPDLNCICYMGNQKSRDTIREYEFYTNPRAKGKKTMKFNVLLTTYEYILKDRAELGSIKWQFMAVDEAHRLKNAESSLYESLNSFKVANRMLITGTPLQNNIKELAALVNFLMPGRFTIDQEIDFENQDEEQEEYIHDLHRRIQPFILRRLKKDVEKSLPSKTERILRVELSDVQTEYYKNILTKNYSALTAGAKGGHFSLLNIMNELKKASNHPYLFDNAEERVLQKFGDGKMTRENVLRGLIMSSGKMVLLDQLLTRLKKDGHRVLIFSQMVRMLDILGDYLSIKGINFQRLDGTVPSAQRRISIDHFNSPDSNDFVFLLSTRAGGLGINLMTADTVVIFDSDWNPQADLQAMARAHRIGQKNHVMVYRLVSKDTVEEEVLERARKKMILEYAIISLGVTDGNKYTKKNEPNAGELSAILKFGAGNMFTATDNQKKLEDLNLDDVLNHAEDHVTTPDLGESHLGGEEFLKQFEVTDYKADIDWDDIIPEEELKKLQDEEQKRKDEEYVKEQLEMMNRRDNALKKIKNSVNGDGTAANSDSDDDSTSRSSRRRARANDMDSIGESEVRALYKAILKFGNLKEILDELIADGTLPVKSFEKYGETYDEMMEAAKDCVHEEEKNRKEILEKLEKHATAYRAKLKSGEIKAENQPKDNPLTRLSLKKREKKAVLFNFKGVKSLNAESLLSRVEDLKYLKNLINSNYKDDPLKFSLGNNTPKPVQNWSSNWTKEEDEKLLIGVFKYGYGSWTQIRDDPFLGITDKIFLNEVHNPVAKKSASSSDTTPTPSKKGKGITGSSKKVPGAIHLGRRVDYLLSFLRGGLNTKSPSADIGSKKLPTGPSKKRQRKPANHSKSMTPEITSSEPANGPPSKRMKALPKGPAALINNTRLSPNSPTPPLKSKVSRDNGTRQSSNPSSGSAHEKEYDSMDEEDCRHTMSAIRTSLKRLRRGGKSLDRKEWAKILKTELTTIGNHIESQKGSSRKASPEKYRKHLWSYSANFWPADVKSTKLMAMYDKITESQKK

Sequence of Protein translocase subunit SecA (Escherichia coli (strain K12)) (P10408 whole entry): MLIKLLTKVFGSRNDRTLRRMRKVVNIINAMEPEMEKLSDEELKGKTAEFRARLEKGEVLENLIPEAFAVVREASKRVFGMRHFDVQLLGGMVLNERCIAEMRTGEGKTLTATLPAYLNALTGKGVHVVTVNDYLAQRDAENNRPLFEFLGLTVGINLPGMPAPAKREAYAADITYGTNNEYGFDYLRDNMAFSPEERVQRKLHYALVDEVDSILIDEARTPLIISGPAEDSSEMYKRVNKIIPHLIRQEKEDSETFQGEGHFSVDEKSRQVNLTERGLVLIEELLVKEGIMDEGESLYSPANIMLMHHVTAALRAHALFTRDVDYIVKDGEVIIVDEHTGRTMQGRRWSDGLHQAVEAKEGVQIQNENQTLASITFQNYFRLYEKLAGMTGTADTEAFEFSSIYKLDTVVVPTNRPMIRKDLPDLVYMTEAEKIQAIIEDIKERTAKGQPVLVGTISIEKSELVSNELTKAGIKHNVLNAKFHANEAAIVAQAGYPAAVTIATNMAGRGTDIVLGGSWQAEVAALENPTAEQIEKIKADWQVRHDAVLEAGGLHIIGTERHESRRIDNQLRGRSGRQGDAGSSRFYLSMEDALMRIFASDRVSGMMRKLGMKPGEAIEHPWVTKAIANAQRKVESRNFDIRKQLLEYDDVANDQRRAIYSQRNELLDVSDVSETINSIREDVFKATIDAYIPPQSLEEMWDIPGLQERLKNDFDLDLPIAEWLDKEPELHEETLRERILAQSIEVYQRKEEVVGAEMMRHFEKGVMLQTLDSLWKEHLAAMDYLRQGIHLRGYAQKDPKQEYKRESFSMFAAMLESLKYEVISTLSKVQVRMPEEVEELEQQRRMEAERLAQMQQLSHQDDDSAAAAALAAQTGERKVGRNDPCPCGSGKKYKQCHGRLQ
Sequence of Sialic acid-binding Ig-like lectin 9 (Homo sapiens) (Q9Y336 whole entry): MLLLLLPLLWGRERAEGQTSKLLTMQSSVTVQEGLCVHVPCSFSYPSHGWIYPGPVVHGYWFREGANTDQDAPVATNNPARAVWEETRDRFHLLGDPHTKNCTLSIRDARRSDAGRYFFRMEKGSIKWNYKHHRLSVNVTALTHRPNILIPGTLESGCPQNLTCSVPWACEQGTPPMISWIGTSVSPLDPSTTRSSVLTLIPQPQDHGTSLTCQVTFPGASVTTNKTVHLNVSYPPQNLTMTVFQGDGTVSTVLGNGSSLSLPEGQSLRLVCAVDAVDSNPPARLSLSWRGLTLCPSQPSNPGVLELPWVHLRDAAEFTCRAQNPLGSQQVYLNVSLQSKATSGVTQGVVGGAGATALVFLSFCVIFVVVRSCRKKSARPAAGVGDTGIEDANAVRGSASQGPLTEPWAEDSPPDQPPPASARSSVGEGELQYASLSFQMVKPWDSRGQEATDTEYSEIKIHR

| SMILES | Percent Effect [1] [%] | Percent Effect [2] [%] | Percent Effect [3] [%] | Percent Effect [4] [%] | Percent Effect (Trypanosoma cruzi) [%] | Percent Effect [5] [%] | Percent Effect [6] [%] | Percent Effect (Homo sapiens) [%] | Percent Effect [7] [%] | Percent Effect [8] [%] | Percent Effect [9] [%] |
| --- | --- | --- | --- | --- | --- | --- | --- | --- | --- | --- | --- |
| CN(Cc1ccc(F)cc1)C(=O)Cn1nc(-c2ccc(F)cc2)oc1=O | -0.937 | 2.63 | 0.873 | -13.2 | -7.3 | 11.8 | 15.4 | 14.9 | -7.45 | -2.6 | -7.96 |
| Cc1n[nH]c(C)c1NC(=O)CN1CCCC(CNC(=O)C(C)(C)C)C1 (stereo not given) | -2.53 | 2.63 | 0.454 | 5.58 | -0.188 | 2.68 | 8.19 | 21.7 | -1.47 | -2.44 | 0.796 |
| Cc1ccc(CN2CCCC23CCN(S(=O)(=O)c2ccccc2)C3)o1 (stereo not given) | -3.52 | 8.11 | 0.79 | -6.47 | 2.25 | 1.59 | 18.6 | 6.15 | 9.73 | 17.9 | 2.48 |
| O=C1CC(c2ccc(C(=O)O)cc2)c2ncn(-c3ccccc3)c2N1 (stereo not given) | -4.54 | 9.33 | -172 | -2.38 | 0.786 | -8.63 | 19.2 | 2.29 | 9.52 | 7.69 | -7.97 |
| CN(c1ccc(C(C)(C)C)cc1)S(=O)(=O)c1cc(C(=O)O)cs1 | -2.58 | -2.7 | -8.07 | 8.29 | -3.11 | 2.4 | -1.08 | -8.15 | -1.48 | 1.24 | 1.18 |
| O=C(NC1CC1)c1cc(NC(=O)N2CCCC(O)C2)ccc1Cl (stereo not given) | -1.73 | 11 | 1.28 | 3.66 | -5.36 | 1.6 | 16.4 | -0.927 | 6.25 | 13.6 | 1.44 |
| Cc1cn(CC(=O)NC2CCN(C(=O)C3CC3)CC2)c2ccccc12 | -5.47 | 2.7 | -7.57 | 10.7 | 7.72 | 0.744 | 4.55 | 9.22 | 3.23 | 11.1 | -3.71 |
| N#Cc1ccccc1CN1C[C@@H]2CC[C@H](C1)N(Cc1cscn1)C2=O | -1.93 | 5.41 | -3.34 | 8.56 | -2.9 | -1.91 | 9.14 | -7.44 | 3.7 | -14.6 | -3.95 |
| Cn1c(Cn2cccn2)nnc1C1CCN(Cc2cccnc2N)CC1 | -8.22 | 1.39 | -1.91 | -4.65 | -3.4 | 0.883 | 3.86 | 12.7 | -1.05 | 0 | 0.423 |
| CNc1cc(N2CCCC2CNCc2ccccn2)ncn1 (stereo not given) | -1.73 | 13.5 | -11.7 | -3.49 | -2.93 | -2.08 | 16 | 24.8 | 11.9 | 11 | 26.6 |
| Cc1nccn1C1CCCN(C(=O)c2ccc(N3CCCC3)nn2)C1 (stereo not given) | -4.79 | 10.5 | -5.31 | 8.97 | 1.59 | -0.719 | -4.65 | 2.56 | 4.43 | 11.1 | -6.5 |
| Cc1cccc(C(=O)NCc2ccc(S(N)(=O)=O)cc2)n1 | -5.17 | 20.8 | 1.31 | -0.564 | -0.187 | 2.85 | 4.39 | 8.2 | 9.71 | 24.4 | -6.84 |
| CCc1nnc(CN2CCN(C(=O)c3cc4ccccc4[nH]3)CC2)o1 | -3 | -2.6 | 2.79 | 2.32 | 8.91 | -1.47 | 2.83 | -20 | 1.91 | 2.35 | -14.7 |
| CCN1CCN(c2ccc(F)cc2C(C)NCc2ccncc2)CC1 (stereo not given) | -5.73 | 0 | -10.3 | -1.77 | -2.25 | -3.72 | 9.7 | 6.08 | 3.23 | 6.17 | -0.559 |
| CC1CN(Cc2noc(C3CC3)n2)CCN1Cc1nccn1C (stereo not given) | -5.15 | 2.53 | -12.8 | 3.3 | 5.19 | -2.66 | 1.72 | 8.77 | 6.4 | 11.4 | -1.35 |
| c1coc(CN2Cc3nccn3CC(Cn3cncn3)C2)c1 (stereo not given) | -4.49 | -2.74 | -1.24 | 1.11 | -2.38 | -4.39 | 6.25 | -3.99 | 1.04 | 1.24 | -1.23 |
| Cc1noc(CN2CCN(CC(C)O)CC2)n1 (stereo not given) | -0.907 | 8.11 | -4.38 | 4.09 | 0.195 | 1.25 | 9.21 | -0.0675 | 6.93 | 8.54 | -4.47 |
| Cn1ccc(C(=O)NC2CCC23CCN(C(=O)N2CCCC2)CC3)c1 (stereo not given) | -3.06 | 16.2 | 3.04 | -9.67 | 3.42 | -6.05 | 19.2 | -7.3 | 6.49 | 15.4 | 1.18 |
| CCN1C(=O)CCC12CCCN(Cc1nccs1)CC2 (stereo not given) | -5.45 | 8 | 11.7 | 0.513 | 2.56 | -0.699 | 8.37 | 9.53 | 7.45 | 16.7 | -1.64 |
| CC(=O)N1CCN(c2cc(C3CN(C)CCO3)nc(C)n2)CC1 (stereo not given) | -3.82 | 12.2 | 9.39 | 0.199 | -3.36 | -1.16 | 14.8 | 12.3 | 5.38 | 14.3 | -1.64 |
